# This is part of a sample that, as a whole, favours compounds with a hit. Of some 83,000 tested, about 20% had one in any assay.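 Each cell line was grown in a 96-well plate and treated with one concentration of compound for 48 hours. Values below 10 were considered active.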 Unmarked numbers belong to inactive results. Activity calls are given as the source filed them.
# How the values were obtained:
# Assay in all cases: NCI-60 one-dose screen, 48 h (100 = growth as untreated, 0 = no growth, -100 = all killed)
# Details in all cases: 10 µM
# DU-145 prostate = test system: DU-145 prostate
# K-562 leukemia = test system: K-562 leukemia
# MALME-3M melanoma = test system: MALME-3M melanoma
# MDA-MB-231 breast = test system: MDA-MB-231 breast
# SF-268 CNS = test system: SF-268 CNS
# SF-295 CNS = test system: SF-295 CNS
# SF-539 CNS = test system: SF-539 CNS
# UACC-257 melanoma = test system: UACC-257 melanoma
# M14 melanoma = test system: M14 melanoma
# HCT-15 colon = test system: HCT-15 colon
# HT29 colon = test system: HT29 colon
# SNB-75 CNS = test system: SNB-75 CNS
# SNB-19 CNS = test system: SNB-19 CNS
# U251 CNS = test system: U251 CNS
# PC-3 prostate = test system: PC-3 prostate
# SK-MEL-5 melanoma = test system: SK-MEL-5 melanoma
# UACC-62 melanoma = test system: UACC-62 melanoma
# LOX IMVI melanoma = test system: LOX IMVI melanoma
# SK-MEL-28 melanoma = test system: SK-MEL-28 melanoma
SMILES,growth (DU-145 prostate),growth (K-562 leukemia),growth (MALME-3M melanoma),growth (MDA-MB-231 breast),growth (SF-268 CNS),growth (SF-295 CNS),growth (SF-539 CNS),growth (UACC-257 melanoma),growth (M14 melanoma),growth (HCT-15 colon),growth (HT29 colon),growth (SNB-75 CNS),growth (SNB-19 CNS),growth (U251 CNS),growth (PC-3 prostate),growth (SK-MEL-5 melanoma),growth (UACC-62 melanoma),growth (LOX IMVI melanoma),growth (SK-MEL-28 melanoma)
Cc1ccc(-c2nc(Nc3ccc(S(N)(=O)=O)cc3)c3ccccc3n2)cc1,56.6%,6.36% (active),98.8%,22.6%,52.1%,24.2%,37%,93.9%,22.9%,1.3% (active),14.6%,87.6%,60.6%,49.7%,39.5%,74.4%,78.5%,-71.5% (active),75.8%
O=c1[nH]c2ccccc2cc1CSc1ccc(Nc2nccc(-c3ccc(C(F)(F)F)cc3)n2)cc1,32.3%,54.9%,6.21% (active),11.9%,40.4%,-62.6% (active),12%,90%,80.1%,29.7%,28.8%,19.1%,33.1%,-26.4% (active),43.8%,89.2%,81.9%,15.5%,78.7%
C=CCn1c(SCC(=O)Nc2ccc(C(=O)/C=C/c3ccccc3)cc2)nnc1-c1c[nH]c2ccccc12,65.8%,14.6%,92.4%,69.3%,53.3%,35%,-7.36% (active),80.3%,35.3%,-57.2% (active),-31.5% (active),82.3%,54.1%,-52.5% (active),39.4%,27.7%,47%,-100% (active),68.5%
CN1C/C(=C\c2ccc(O)cc2O)c2[o+]c3cc(O)ccc3cc2C1,78.7%,34.9%,26.5%,14.2%,70%,92.5%,-8.51% (active),58.5%,55.2%,21.9%,44.4%,60.5%,42.1%,14%,65.8%,57.9%,47.5%,-66.7% (active),17.3%
COc1cc(C2CC(c3ccccc3)=Nc3c(N)nc(N)nc3N2)ccc1Oc1nc(Nc2ccc(F)cc2)nc(N(C)C)n1 (stereo not given),48%,17.9%,32.4%,31%,55%,45.9%,63%,45.4%,46.6%,20.8%,24.7%,61%,62.2%,56.3%,40.7%,-97.8% (active),48.5%,23.2%,67.8%
O=c1c2ccccc2nc(COc2ccccc2)n1/N=C/c1ccc(F)cc1,91.4%,69.8%,115%,88%,99.7%,89.4%,89.6%,99.8%,98.8%,76.5%,61.4%,105%,87.7%,101%,76.2%,68.5%,62.9%,94.9%,96%
CCOC(=O)c1sc(N/N=C(\C)c2ccc3c(c2)Nc2ccccc2S3)nc1C,44.9%,1.72% (active),31.9%,18.5%,56.9%,-14.9% (active),33.8%,35.8%,19.4%,5.74% (active),30%,97.7%,49.7%,27.3%,21.9%,20.8%,32.4%,-58.4% (active),39.1%
CCOc1ccc2ncc(C#Cc3cncc(C(=O)Nc4ccc(CN5CCN(C)CC5)c(C(F)(F)F)c4)c3)n2n1,-96.7% (active),4.86% (active),-81.9% (active),-88.9% (active),-49.4% (active),-88.5% (active),-97.9% (active),-62.2% (active),-73% (active),-86.1% (active),-51% (active),-88.8% (active),-63.3% (active),-41.5% (active),-34.9% (active),-83.4% (active),-71.3% (active),-80% (active),-83.1% (active)
Cc1cc(=O)oc2cc(OCCCCOc3ccc(/C=C/C(=O)Nc4ccc(F)c(Cl)c4)cc3)ccc12,89.1%,88%,71%,97.1%,111%,101%,89.3%,97.8%,95.9%,97%,111%,116%,93.4%,95.1%,99.6%,85.2%,92%,97.6%,93%
Cc1noc2c(Cc3ccc([N+](=O)[O-])cc3)nn(CC(=O)N/N=C/c3ccc(Cl)cc3)c(=O)c12,61.6%,72.8%,36.9%,4.43% (active),23.5%,70.1%,8.2% (active),81%,68.1%,80.5%,62.3%,44.9%,42.2%,12.7%,59.5%,88.4%,65.3%,40.7%,69.9%
COc1ccc(C2NC(=S)NC(C)=C2C(=O)OC(C)C)cc1OC (stereo not given),110%,105%,95.7%,105%,107%,97.4%,103%,119%,105%,105%,115%,94.9%,98.9%,102%,96%,98.9%,90.5%,99.3%,109%
O=C(CNc1nc(-c2ccccc2)cs1)Nc1ccc(Cl)cc1,-93.3% (active),-16.4% (active),-90.3% (active),-94.3% (active),-49% (active),-96.9% (active),-98.8% (active),-78.8% (active),-90.9% (active),-85.4% (active),-51% (active),-44.9% (active),-100% (active),-87.3% (active),-40% (active),-96.9% (active),-92.4% (active),-90.5% (active),-96.2% (active)
N#Cc1ccc(NC(=O)CSc2ccc(-c3ccc(Br)cc3)nn2)cc1,88.8%,48.7%,68.8%,76.7%,62.6%,58.9%,67.2%,47.3%,63.5%,72.7%,84.1%,76%,64%,87.7%,58.6%,4.86% (active),29.9%,52.8%,62.4%
CC(=O)c1ccc(Nc2nc(SC(C)C)nc(-c3ccccc3)c2C#N)cc1,43.8%,43%,8.39% (active),-0.399% (active),41.1%,-40.7% (active),-17.4% (active),96.1%,73.8%,48.7%,48.1%,42.3%,-20% (active),10.2%,71.9%,38.1%,77.9%,0.768% (active),31.3%
CC1CC(c2ccc(N(C)C)cc2)=NN1c1nc(O)c(C2=c3cc(Br)ccc3=NC2=O)s1 (stereo not given),93.7%,61.9%,99.4%,99.8%,91.7%,68.9%,92.3%,91.2%,84.8%,50.5%,83.5%,89.9%,94.7%,69.9%,53.2%,73.5%,98.5%,-46.1% (active),110%
